From the supplement of paper PMC10681739 come the findings set out here.

Assay [1] addresses RUNX1 (UniProt Q01196). In words: RUNX1 binding intensity (PBM fluorescence), RUNX1 alone (arbitrary fluorescence units); higher = stronger binding. As to conditions: RUNX1 concentration 2 nM; ETS1 concentration 0 nM. Here is the method:
(§1)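 Cooperative gcPBM on 36-bp genomic probes with neighbouring ETS1 and RUNX1 sites. Recombinant human RUNX1 (2 nM) was incubated alone or with ETS1 (25 nM) and detected with anti-RUNX1 antibody plus Alexa488 secondary. Values are medians over 4 replicate spots; the RUNX1+ETS1 data were normalised to the RUNX1-only data. The probes sit in constant array flanks that are not printed.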

Assay [2] deals with RUNX1 (UniProt Q01196). In words: RUNX1 binding intensity (PBM fluorescence) in presence of ETS1, normalised to RUNX1-only experiment (arbitrary fluorescence units); higher = stronger binding. As to conditions: RUNX1 concentration 2 nM; ETS1 concentration 25 nM. How it is done: as §1
Chain of RUNX1 (Q01196 whole entry): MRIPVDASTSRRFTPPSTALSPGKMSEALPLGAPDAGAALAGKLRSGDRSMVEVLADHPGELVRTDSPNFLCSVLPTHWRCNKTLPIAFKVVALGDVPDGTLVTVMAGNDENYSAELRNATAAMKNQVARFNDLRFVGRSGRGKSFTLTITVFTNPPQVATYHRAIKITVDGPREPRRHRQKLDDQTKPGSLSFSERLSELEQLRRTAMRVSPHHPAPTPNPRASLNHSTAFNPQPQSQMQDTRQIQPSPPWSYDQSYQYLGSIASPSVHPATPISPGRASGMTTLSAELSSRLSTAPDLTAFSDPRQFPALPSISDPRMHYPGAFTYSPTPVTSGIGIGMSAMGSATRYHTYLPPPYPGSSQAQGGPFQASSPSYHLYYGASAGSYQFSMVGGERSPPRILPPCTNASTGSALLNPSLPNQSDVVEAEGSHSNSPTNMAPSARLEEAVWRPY
In assay [3] the target is T1, ETS1 (UniProt P14921).
T1 sequence: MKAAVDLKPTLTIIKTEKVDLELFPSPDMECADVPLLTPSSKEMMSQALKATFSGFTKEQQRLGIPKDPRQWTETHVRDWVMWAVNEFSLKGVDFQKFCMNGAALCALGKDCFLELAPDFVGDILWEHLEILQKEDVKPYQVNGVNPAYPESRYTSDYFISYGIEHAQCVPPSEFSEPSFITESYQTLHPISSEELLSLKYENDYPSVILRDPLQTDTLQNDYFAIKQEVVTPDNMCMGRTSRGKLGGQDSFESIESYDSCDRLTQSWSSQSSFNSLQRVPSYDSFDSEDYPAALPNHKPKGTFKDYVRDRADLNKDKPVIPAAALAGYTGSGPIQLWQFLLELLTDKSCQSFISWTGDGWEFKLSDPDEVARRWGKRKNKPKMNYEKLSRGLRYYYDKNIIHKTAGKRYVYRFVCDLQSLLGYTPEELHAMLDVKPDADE
As to the kind of experiment: ETS1 binding intensity (PBM fluorescence), ETS1 alone (arbitrary fluorescence units); higher = stronger binding. As to conditions: ETS1 concentration 1 nM; RUNX1 concentration 0 nM.

Assay [4] concerns the target T1, ETS1. In words: ETS1 binding intensity (PBM fluorescence) in presence of RUNX1, normalised to ETS1-only experiment (arbitrary fluorescence units); higher = stronger binding. As to conditions: ETS1 concentration 1 nM; RUNX1 concentration 25 nM.
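Wherever RUNX1 binding intensity (PBM fluorescence) in presence of ETS1, normalised to RUNX1-only experiment is given: Full-length recombinant human ETS1 or RUNX1 bound to double-stranded 36-bp genomic probes on microarrays, detected by protein-specific primary antibody and Alexa488 secondary, spot fluorescence as median of four replicate spots.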
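Wherever RUNX1 binding intensity (PBM fluorescence), RUNX1 alone is given: Full-length recombinant human RUNX1 bound to double-stranded 36-bp genomic probes on a high-density microarray, scored as Alexa488 fluorescence per spot via anti-RUNX1 antibody, median of four replicate spots.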

For the sequence AGCTTCCGAGTCTGTTGTGGAGTGGGAACCGCGACT, the RUNX1 binding intensity stood at 724 with RUNX1 [1] and 1020 with RUNX1 [2].

With CAGACACCAACGCTCGGAAACCGCCAGACACCAAGG, the values for the RUNX1 binding intensity with RUNX1 [1] and with RUNX1 [2] were 1030 and 888, respectively.

For the sequence TAGGCGGAAAGCCCGCTAGCCTAAACCACAGAGGGT, the RUNX1 binding intensity was 896 with RUNX1 [1] and 872 in the assay with RUNX1 [2].

Take ACGTCAGCATCCGCCGGGCTCGCGGTAAGGTGTGAG: the RUNX1 binding intensity amounted to 736 with RUNX1 [1] and 1280 with RUNX1 [2].

Regarding GAAATCCATCACGGATGTGGGCTTTTTGCTCTCATT, the RUNX1 binding intensity was 760 with RUNX1 [1] and 1010 in the assay with RUNX1 [2].

As to GTTGTCTTCTTCCTGAGTAAACCGCAGTGCAGAGAA, the results for the ETS1 binding intensity with ETS1 [3] and with ETS1 [4] were 456 and 1120, respectively. In addition, in the assay with RUNX1 [2], the RUNX1 binding intensity was determined as 6380.

Consider CCTGTTGATAAAACAGGATGTGGTAAAGAAGCTGGC, for which the RUNX1 binding intensity in the assay with RUNX1 [1] came to 830; with RUNX1 [2], 10300.

For TGAGTTTTGTTTCCGATTCACCACAGAAGATACTTT, the RUNX1 binding intensity with RUNX1 [1] is 2230; with RUNX1 [2], 2560.

As for GCTGTCCGTTTCCGAGATGTTAATGCGGGATCTTGC, the results for the RUNX1 binding intensity in the assay with RUNX1 [1] and with RUNX1 [2] were 920 and 988, respectively.

CTTTTCCATGCAGGAAGTGGTTTTTAGAGTGTAGAG: the ETS1 binding intensity with ETS1 [3] amounted to 7750; in the assay with ETS1 [4], 20100. Moreover, the RUNX1 binding intensity in the assay with RUNX1 [2] came out at 2920.

Turning to CCCATTTCCGAGAGTGGCAGGGCTGGGCGCGGTGGG, the RUNX1 binding intensity came to 978 with RUNX1 [1] and 1420 with RUNX1 [2].

Regarding CAGAGAAACAGGAAGAACAGTGGTTTCAACTGAAAT, the ETS1 binding intensity in the assay with ETS1 [3] and with ETS1 [4] was 1310 in each case. In the assay with RUNX1 [2], the RUNX1 binding intensity is 939.

As to CTTAGGACTTCCCGTAGATGGTGGTCTGTGCTAAGG, the results for the RUNX1 binding intensity in the assay with RUNX1 [1] and with RUNX1 [2] were 706 and 1050, respectively.

Regarding ATTTTAGCATTTTCCTGCTCGGAGACCACATGTTTG, the RUNX1 binding intensity with RUNX1 [1] worked out at 1170; with RUNX1 [2], 1220.

On to AGGCCAGACGCCTTCCGTGGTTTACGGTGAGGGTGG, for which the RUNX1 binding intensity was 884 with RUNX1 [1] and 799 in the assay with RUNX1 [2].

As to CGGCTAGGAAATAAAGAGCCTTCTCTCCGCGGTAGG, the RUNX1 binding intensity in the assay with RUNX1 [1] amounted to 2270; with RUNX1 [2], 2200.

TGGGTGCCGGATTCGGTGAGTGTGGTTCTCATGATG: the RUNX1 binding intensity in the assay with RUNX1 [1] is 654; with RUNX1 [2], 895.

As for GGACCGGTGTCTGGCGGATGCGGTCGTGAAGATAGG, the RUNX1 binding intensity came out at 710 in the assay with RUNX1 [1] and 1130 with RUNX1 [2].
